In the supplement of paper PMC6555819:

Columns and labels:
Assay in all cases: PBM binding z-score (relative to random genomic background probes); higher = stronger binding; sequences stand for … in GC…GCGATTGACAGCGTAGAATGAAGG
[1] = system: RARb homodimer (NR concentration 270 nM)
How it was run: (§1)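 Antibodies against each partner of ligand-free nuclear receptor dimers (one per run) detected binding on custom Agilent 4×180K protein-binding microarrays after 1 h incubation. The double-stranded probes had 34-nt variable regions carrying direct-repeat seeds, single-nucleotide variants, half-site ablations and random human genomic background sequences. Binding z-scores, from regression-normalized fluorescence, use the random background probes as reference.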

[2] = system: RARg:RXRa (NR concentration 270 nM, RXRa partner concentration 90 nM)
How it was run: as §1

[3] = system: RARg homodimer (NR concentration 270 nM)
How it was run: as §1

[4] = system: RXRa DBDmut IVT, anti-RXR (DBD mutation: RXRa K156A/R161A, NR concentration 90 nM)
How it was run: as §1

[5] = system: RXRa homodimer (NR concentration 180 nM)
How it was run: as §1

[6] = system: THRa:RXRa (NR concentration 90 nM, RXRa partner concentration 90 nM)
How it was run: as §1

[7] = system: THRa homodimer (NR concentration 90 nM)
How it was run: as §1

[8] = system: VDR homodimer (NR concentration 270 nM)
How it was run: as §1

Sequence	PBM binding z-score [1]	PBM binding z-score [2]	PBM binding z-score [3]	PBM binding z-score [4]	PBM binding z-score [5]	PBM binding z-score [6]	PBM binding z-score [7]	PBM binding z-score [8]
TATACAGGGTCAAAGACCAGAGTACGAATGTCGA	2.94	5.15	4.53	2.82	5.89	3.2	0.651	2.81
GGAACGAGGCCAAGTTGATAGCAGAGTTTGATGG	0.533	0.334	1.03	1.18	-0.0996	0.407	-0.535	0.778
TCTTGTAGATCAAAGGTGAAGAAAGCCGAAGCCT	0.902	0.905	0.395	0.392	1.75	0.776	-0.461	-0.594
CGAGCTAGGTCAGAACAGGACAGTGAAGGATGAT	2.11	2.12	3.53	0.0691	1.07	3.47	-0.106	-0.325
ACTATTAGTTGACTTAGGGCTACCGATACGACGC	-0.0045	0.457	0.61	0.644	0.257	1.21	0.349	0.385
TCATATAGGTAAATGCTAGGTGAAAATCCGATCT	0.208	0.578	0.633	1.54	0.795	1.24	0.427	0.374
CCTTCTGGGCCAAAGGTCATTGATTCCAATGCTC	4.44	5.8	4.73	1.41	6.15	3.44	0.658	2.23
GCGACTGGGGCAAGGCAGGTTACCATAAGGTTGG	1.16	0.436	0.635	-1.16	0.144	2.41	0.0224	-0.42
ATATGTAGGTTACATCCGGGTCATTCAAGCTATG	2.89	3.76	2.1	1.48	3.24	3.88	2.61	2.99
CAAACTAGGTCAAAGGTTAAAGTCGAGCCAACCA	3.86	7.3	5.26	2.59	8.93	4.29	1.04	1.6
TCATATAGCTAATACAGGTGAAAGTCGGCATCTA	-0.00242	0.298	0.338	1.09	0.758	0.42	-0.541	-0.107
CCTATTAGTTGAACATAAGGGCAACCGAAGCTCG	1.97	1.48	1.14	0.521	0.64	2.06	1.04	0.571
TCGAGTAGGTTAGGCGGGGCATTCAGCCAACATA	0.241	0.2	-0.0839	-0.0244	0.0673	0.994	-0.341	0.0165
CCTCGGAGGACAACGGGAGGTCAGAGCTGCCAGA	3.43	3.93	3.4	-0.419	1.76	3.04	1.32	1.08
CTCGAAACGTCGTGCTCAGGTGAGTATACCAAAC	-0.132	-0.476	-0.311	-0.187	-0.479	0.94	0.555	-0.446
TCTTGTAGATCAACAGGAGGTTTAGAAAGATCGA	-0.821	-0.145	-0.083	0.348	-0.0846	-0.426	-0.597	-0.584
AATACAGGGTCATCGTAGGCCTGAGTACGCACAG	3.36	5.59	4.89	3.34	6.77	4.2	1.25	3.73

Sequence	PBM binding z-score [1]	PBM binding z-score [2]	PBM binding z-score [3]	PBM binding z-score [4]	PBM binding z-score [5]	PBM binding z-score [6]	PBM binding z-score [7]	PBM binding z-score [8]
TAGCTTAGGTCAGATCGGGCCAGTATACGCTATA	2.23	2.89	3.71	-0.0319	1.47	4.3	0.376	-0.357
TCCTGTAGATCAAGCAGGTTAAGAAAGCCTGAGT	0.0843	-0.142	-0.295	0.428	0.45	0.254	-0.566	0.241
CGTGAAAGTTCAAGGTAACGTAACAGAAAGCAGC	3.23	5.05	5.85	4.44	4.04	3.07	0.878	3.01
TCGAGTAGGTTACCAATGGGGCATTCATCTTTCT	0.835	1.03	0.586	0.151	0.759	0.223	-0.282	-0.179
TCATATAGGTAATACAGTTGAAAGTCGGCATCTA	0.353	0.792	0.493	1.96	1.26	0.327	0.576	0.467
CCGACTAGGGCAAAGGTTACCATACTCAGTACGA	2.48	3.78	2.11	0.743	4.2	2.14	-0.117	0.229
CTACCACGGTGAACAAGGTCGTTGATTACTATTC	1.3	0.591	0.651	1.04	0.823	1.93	1.4	2.12
ATCTCTACGTAACAAGTTCAGTGAAAGAGAGGAC	1.68	0.999	1.24	0.873	0.659	1.07	0.629	2.6
ATCGAAAGGTCGAGGTGAGTAAAGAGAAAGGGAA	2.34	4.22	4.38	0.813	4.08	2.63	0.539	0.357
TAGCCTAGGTCATTCAGGGTCCAGTATAGAAAGC	3.02	4.74	4.16	2	3.11	4.2	0.899	2.74
TGAATGAGGTTAAAGATCAGGGATCGTGGCGTCG	0.409	2.25	1.11	0.89	3.63	2.33	0.0472	-0.0606
TCTTGTAGATCAGCAGGTTAAGAGAGCTGGCCAA	-0.156	-0.1	-0.407	0.292	0.367	-0.0987	-0.325	-0.364
ATCTCTAGGTAAAAGTTCAATGAATCCCGAGGAT	3	2.3	2.41	1.29	2.4	1.71	0.132	2.73
CGAACGAGGGCATAAGTTGATAGCAAATGCCGAT	0.864	1.23	1.25	2.53	0.665	0.587	-0.473	1.04
TAAATGAGGTTATAAGATCAGGGAACGTTGCAAA	0.147	1.79	0.975	1.21	2.24	1.9	0.348	0.859
ACAGACAGGTGATGAGGGTAACTCAGGCTATCAT	0.681	0.294	0.502	-0.49	0.588	2.72	0.561	-0.088
GATACAGGGTCAGCTAGAGGCCGGAGTATGGAAA	3.18	5.66	4.38	1.07	4.04	2.7	0.265	0.333
